Bioassay records from PubChem BioAssay.
Sa helicase inh: S. aureus DNA helicase inhibition | purified S. aureus helicase, fluorescence unwinding assay | inhibition, % (no concentration beside the values) | 120,000 compounds, 0.05% hits | AID 485395; in the data active = inhibition above about 25%, passing the limit was not always enough;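 note: 0% = mean of negative control wells and 100% = mean of positive control wells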
Sa growth 42C: inhibitors of Staphylococcus aureus growth at 42 °C. 170,000 compounds, 0.53% hits. S. aureus RN4220 growth, OD600, 20 h; stronger effect = lower value. relative growth, % (concentration not given with the values);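 active = relative growth at most 50% at the other temperature and 20+ points below 30 °C, or under 10% at both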
* marks the source's active call; other numbers are inactive results; . = no result given. Most compounds without a hit are left out; they make up all but 0.52% or so of the library.

SMILES	Sa helicase inh	Sa growth 42C
Cc1[nH]c2ccccc2c1C(=O)CSc1ncccn1	13	84
CC(C)Sc1ncc(Cl)c(C(=O)Nc2nnc(C(C)C)s2)n1	.	97
O=C(OCc1ccc(Br)cc1)C1CCCCN1S(=O)(=O)c1ccc(F)cc1 (centres undefined)	10	120
CS(=O)(=O)c1ncc(Cl)c(C(=O)NCc2ccccc2)n1	-5	23
Cc1cc(NC(=O)COC(=O)C2(c3ccc(Cl)cc3)CCCC2)no1	-1	98
O=C1CC(C(=O)c2ccccc2)N=C(Nc2ccc(Cl)cc2Cl)N1 (centres undefined)	12	102
CC(NC(=O)Cn1c(CCCO)nc2ccccc21)C1CC2CCC1C2 (centres undefined)	0	103
Cc1ccc(CNC(=O)c2cccc(Cn3cc(Cl)cn3)c2)cc1	5	90
CCN(CC)S(=O)(=O)c1ccc(C)c(C(=O)Nc2cc(C)on2)c1	-2	102
Cc1c(Cl)cccc1NC(=O)c1cc2ccccc2oc1=O	-21	.
CCN(CC)c1nc(-c2ccncc2)nc2ccccc12	-3	96
CN1C(=O)/C(=C2/Sc3ccccc3N2C)SC1=NC1CCCCC1	9	119
Cc1c(CN(C)C)c2c(n1C)C(=O)c1ccc(Br)cc1-2	64*	87
COc1cc(OC)cc(C(=O)Nc2cccc(-c3nn4c(C)nnc4s3)c2)c1	-23	92
CN(C1CCCCC1)S(=O)(=O)c1ccc(C(=O)Nc2nnc(-c3cccnc3)o2)cc1	8	2.3*
Cc1ccc(C(=O)CC(=O)c2ccccc2O)cc1	2	0.8*
Cc1nc(CC(=O)NN=C2C3CC4CC(C3)CC2C4)cs1	7	92
Cc1[nH]n2c(=O)cc(-c3ccccc3Cl)nc2c1-c1ccccc1	.	32
CCOC(=O)CC(=N)N	63*	84
c1cncc(-c2nc(NCCSCc3ccco3)c3ccccc3n2)c1	-8	5.9*
Nc1ccccc1N1CCCC1	11	2.8*
Cc1cccc(Oc2ncc(F)c(Oc3cccc(C)c3)n2)c1	-10	105
CCc1ccc(OCC(=O)c2c(O)c3ccccc3oc2=O)cc1	32	4.4*
Cc1cc(NC2=CC(=O)CCC2)n(-c2cc(C(F)(F)F)ccc2Cl)n1	3	77
COc1cc(OC)cc(-c2nnc(NC(=O)c3ccc(S(=O)(=O)N(C)c4ccccc4)cc3)o2)c1	4	-0.1*
SMILES	Sa helicase inh	Sa growth 42C
CC(C)(C)CC(C)(C)c1ccc(OCCOCC[N+](C)(C)Cc2ccccc2)cc1	.	-0.3*
Nc1nc(SC#CC(F)(F)F)ns1	7	-0.6*
CCc1nnc(NC(=O)c2ccc(S(=O)(=O)N3CCCC3)cc2)o1	5	111
CC[C@H]1OC(=O)[C@H](C)[C@@H](O[C@H]2C[C@@](C)(OC)[C@@H](O)[C@H](C)O2)[C@H](C)[C@@H](O[C@@H]2O[C@H](C)C[C@H](N(C)C)[C@H]2O)[C@](C)(O)C[C@@H](C)C(=O)[C@H](C)[C@@H](O)[C@]1(C)O	.	-0.9*
c1cc2cc(C3=NCCN3)ccc2cc1C1=NCCN1	46*	100
CCN(C(=O)CSc1nnc(C)o1)c1cccc2ccccc12	14	87
CC12CC3CC(C)(C1)CC(CO)(C3)C2	-9	110
O=C(Nc1nnc(C2CC2)o1)c1ccc(S(=O)(=O)N2CCCCC2)cc1	5	12
CC(C)c1cccc(C(C)C)c1NC(=O)CSc1ncccn1	-3	111
CN(CC(=O)Nc1ccccc1C(=O)Nc1ccccc1)C1CCS(=O)(=O)C1 (centres undefined)	-1	101
CC(C)CNC(=O)N1CCC2(CC1)NC(=O)c1ccccc1O2	10	94
CCn1c(O)c(N=NC(N)=S)c2ccccc21	9	64
c1ccc2c(c1)N1CCN2CC1	-9	94
Cc1ccc(N2C(=O)c3ccccc3C2=O)cc1	4	101
CN(Cc1ccccc1)S(=O)(=O)c1ccc2c(c1)n(C)c(=O)c(=O)n2C	-3	87
Fc1ccc(-c2cc(C(F)(F)F)nc(NC3CCCC3)n2)cc1	2	77
CCN1C(=O)C(OC(=O)c2cscn2)CC1c1ccc(OC)cc1 (centres undefined)	3	93
CC[n+]1c(/C=C/Nc2ccccc2)sc2ccccc21	8	103
COc1ccccc1NC(=O)C#Cc1ccccc1	10	78
O=c1c2c(nc3cc(-c4ccccc4)[nH]n13)CCC2	-3	100
CCCN1C(C(=O)c2ccccc2)=C(OC(=O)c2ccc(C)cc2)c2ccccc2S1(=O)=O	.	97
CCn1cc(C(=O)O)c(=O)c2cc(F)c(N3CCNCC3)nc21	.	59
COc1cc2c(cc1OC)C(c1ccccc1)N(C(=O)COC(=O)C1=NNC(=O)CC1)CC2 (centres undefined)	-10	91
S=c1nc2ccccc2c2nc(COc3ccccc3Br)[nH]n12	-13	0.6*
Cc1ccc(Nc2cc(C)nc(-n3nc(C)cc3C)n2)cc1	.	0.2*
SMILES	Sa helicase inh	Sa growth 42C
NC1CCN(c2nc3c(cc2F)c(=O)c(C(=O)O)cn3-c2ccc(F)cc2F)C1 (centres undefined)	.	-1.0*
CNS(=O)(=O)c1ccc2c(c1)OCCO2	-18	102
COc1cccc2c1C(=O)c1c(O)c3c(c(O)c1C2=O)C[C@@](O)(C(=O)CO)C[C@@H]3O[C@H]1C[C@H](N)[C@@H](O)[C@H](C)O1	.	2.0*
CC1CN(Cc2cc(Cl)c3cccnc3c2O)CC(C)O1 (centres undefined)	1	0.6*
COC(=O)c1ccc(CS(=O)(=O)c2ccccc2OC)o1	3	101
COc1ccc(C2=Nn3c([n+](C)c4ccccc43)SC2)cc1	22	1.4*
CC(=O)Nc1cc(NC(C)=O)cc(C(F)(F)F)c1	10	119
O=C(N/N=C/c1ccccc1)c1cc(-c2ccccc2)n[nH]1	16	94
CN(C)c1ccc(N=Cc2cccn2C)cc1	-1	9.7*
